This is a sample that favours compounds with a hit; in the whole collection about 1.2% have one here.
USP1 inh: inhibitors of human USP1/UAF1 deubiquitinase; AID 743255; Potency, µM (top dose mostly 57.1 µM), usual class: inhibitors; O94782; 390,000 compounds, 0.23% hits; recombinant USP1/UAF1, Ub-Rhodamine cleavage fluorescence; also: nearly all actives have a fitted effect of over 60% in size
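In this screen, compounds sit with the deubiquitinase complex (1nM) for 15 min at room temperature before Ub-Rho is added at 150nM final. Fluorescence rise is then followed for 6 reads every 60 seconds.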
VDR inh: blocks the human vitamin D receptor; 400,000 compounds, 0.93% hits; Potency, µM, usual class: inhibitors; AID 504847; VDR-SRC2-3 peptide fluorescence polarization, 2 h; P11473
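Measured by FP: displacement of SRC2-3 coactivator peptide from VDR by library compounds, following a two-hour ambient incubation.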
EPAC1 antag: antagonists of human EPAC1. O95398. EPAC1 GEF assay, Rap1b-BODIPY-GDP exchange fluorescence. 360,000 compounds, 0.14% hits. AID 720709. Potency, µM (series often up to 115 µM), actives largely listed as inhibitors; also: nearly all actives have a fitted effect of over 50% in size
EPAC1 agonist: agonists of human EPAC1; EPAC1 agonist qHTS, biochemical assay; response scale: 100% = response to 6.5 mM cAMP; Potency, µM (titrated, usually from 154 µM), hits mostly activators; 360,000 compounds, 0.073% hits; also: nearly all actives have a fitted effect of over 60% in size
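Nucleotide exchange assay: 100 nM EPAC1 with 250 nM Rap1B loaded with BODIPY-GDP and 50 uM GDP, room temperature. Fluorescence (480/540 nm) read every 5 min for 30 min; signal change normalized to 6.5 mM cAMP as full agonist.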
EPAC2 ag: agonists of human EPAC2 (RAPGEF4). Q8WZA2. 360,000 compounds, 0.079% hits. Potency, µM (highest dose often 154 µM), hits mostly activators. EPAC2 activation, biochemical qHTS; response scale: 100% = 6.5 mM cAMP response; also: nearly all actives have a fitted effect of over 50% in size
Target sequence (Q8WZA2 whole entry, looked up): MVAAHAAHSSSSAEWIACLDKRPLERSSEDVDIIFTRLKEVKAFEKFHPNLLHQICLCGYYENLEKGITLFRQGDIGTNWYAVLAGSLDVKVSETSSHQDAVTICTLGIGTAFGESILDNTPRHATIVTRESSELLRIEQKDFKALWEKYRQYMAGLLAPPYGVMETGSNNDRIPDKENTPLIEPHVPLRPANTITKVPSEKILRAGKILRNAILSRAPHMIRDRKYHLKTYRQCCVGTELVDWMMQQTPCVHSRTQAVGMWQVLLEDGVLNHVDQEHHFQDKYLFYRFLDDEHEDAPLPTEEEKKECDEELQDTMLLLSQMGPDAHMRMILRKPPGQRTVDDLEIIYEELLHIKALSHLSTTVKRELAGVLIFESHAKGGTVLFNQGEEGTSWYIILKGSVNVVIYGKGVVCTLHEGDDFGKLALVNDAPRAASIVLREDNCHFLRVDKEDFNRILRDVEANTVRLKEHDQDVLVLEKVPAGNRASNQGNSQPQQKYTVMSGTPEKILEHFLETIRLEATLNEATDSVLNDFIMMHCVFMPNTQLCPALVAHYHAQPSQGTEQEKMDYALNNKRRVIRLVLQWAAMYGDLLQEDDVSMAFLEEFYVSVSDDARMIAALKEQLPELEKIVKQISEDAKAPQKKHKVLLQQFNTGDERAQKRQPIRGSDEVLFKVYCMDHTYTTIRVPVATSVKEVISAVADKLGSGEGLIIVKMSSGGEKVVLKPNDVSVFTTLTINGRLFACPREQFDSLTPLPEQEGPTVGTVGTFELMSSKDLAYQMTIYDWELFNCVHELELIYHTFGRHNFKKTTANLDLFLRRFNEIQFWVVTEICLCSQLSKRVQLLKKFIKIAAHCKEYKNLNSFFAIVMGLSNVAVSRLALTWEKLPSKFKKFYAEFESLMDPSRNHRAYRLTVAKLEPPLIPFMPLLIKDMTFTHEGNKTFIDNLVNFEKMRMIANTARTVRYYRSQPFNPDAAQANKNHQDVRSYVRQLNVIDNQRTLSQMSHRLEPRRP
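Each well held 100 nM EPAC2, 250 nM RAP1B-BODIPY-GDP and 50 uM GDP. Fluorescence, read at 5-min intervals to 30 min, was referenced to a 6.5 mM cAMP positive control.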
EPAC2 antagonist: EPAC2 (human) antagonism | Q8WZA2 | 360,000 compounds, 0.18% hits | AID 720708 | Potency, µM (series often up to 114 µM), usual class: inhibitors | EPAC2 GEF exchange of Rap1B-BODIPY-GDP, fluorescence; also: nearly all actives have a fitted effect of over 45% in size
A number is an active result; 0 = inactive; ? = inconclusive; - = no result shown; ! = not confirmed by another sample. Calls follow the shape of the dose curve; as a rule, active = well fitted curve in the direction sought with a large enough effect; inconclusive = small, poorly fitted or top-dose-only effect, or another doubt; inactive = no such curve, though single readings can be large; an effect the other way counts as inactive or inconclusive.

SMILES	USP1 inh	VDR inh	EPAC1 antag	EPAC1 agonist	EPAC2 ag	EPAC2 antagonist
O=C(COC(=O)/C=C/c1ccccc1[N+](=O)[O-])NC1CC1	0	71µM	0	0	0	0
Cc1ccc(S(=O)(=O)N2CCN(c3nc(-c4ccc(F)cc4)nc4cc(Cl)ccc34)CC2)cc1	-	0	-	-	-	-
COc1cccc(Nc2ncc3nc(-c4ccccc4)c(=O)n(Cc4cccs4)c3n2)c1	-	0	-	-	-	-
Oc1ccccc1C=NNC(=S)Nc1ccc(F)cc1	0	0	?	0	0	0
[O-][N+](=Cc1ccccc1)c1ccc(Cl)cc1	0	?	0	0	0	0
C=CCN1C(=O)/C(=C/c2ccc(OC(C)=O)c(OCC)c2[N+](=O)[O-])SC1=S	14.1µM	0	70.8µM	0	0	0
O=C(Nc1ccc2nc(-c3cccs3)[nH]c2c1)c1cccs1	0	0	0	0	0	0
Cc1ccc(-c2nnc3ccc(SCC(=O)c4ccccc4)nn23)cc1	-	0	-	-	-	-
CC1=NN(c2ccccc2)C(=O)/C1=C/C=C/c1ccc(N(C)C)cc1	0	79µM	0	0	0	0
CC(C)c1ccc(S(=O)(=O)N2CCN(Cc3cccc(F)c3)CC2)cc1	0	0	-	-	-	-
CN(C)c1ccc(NC(=O)Nc2csc3ccccc23)cc1	?	0	0	0	0	0
COc1ccc(-c2nc3cc(C(C)C)ccc3o2)cc1NC(=O)COc1ccc(C)cc1C	0	0	-	-	-	-
O=C(/C=C/c1ccc(O)cc1)c1ccc(O)cc1O	0	79.4µM!	0	0	0	0
CCOC(=O)C(CS)NCCN[C@@H](CS)C(=O)OCC (stereo partly specified)	-	28µM	-	-	-	-
COC(=O)C1=C(C(=O)OC)C(c2ccc(OC)c(OC)c2)c2sc(=O)[nH]c2S1 (stereo unspecified)	0	79µM	0	0	0	0
Cc1cc(O)c(C(C)C)cc1N=Cc1ccccc1[N+](=O)[O-]	?	32µM	0	0	0	0
Fc1ccc(Nc2ccnc(-c3ccoc3)n2)cc1	-	25µM	-	-	-	-
CCOc1ccc(/C=C2\SC(=S)NC2=O)cc1OC	0	0	?	0	0	13µM
CC(C)CC(NC(=O)OCc1ccccc1)C(=O)NC(Cc1ccccc1)C(=O)CCl (stereo unspecified)	0	70.8µM	0	0	0	0
Cc1oc(-c2ccccc2Cl)nc1CS(=O)(=O)CC(=O)NCc1ccc(F)cc1	0	0	-	-	-	-
C=C1C=CS(=O)(=O)N(Cc2ccccc2)C1	-	0	-	-	-	-
Cc1cccc(/C=C/C(=O)c2ccc(NC3=NCCCS3)cc2)c1	0	20µM	0	0	0	0
O=C(CC(Nc1ccccc1Cl)C(=O)O)c1ccccc1 (stereo unspecified)	0	25.1µM	0	0	0	0
Cc1ccc(S(=O)(=O)/N=C2/NC(=O)/C(=C/c3cc([N+](=O)[O-])ccc3O)S2)cc1	28.2µM	?	?	0	0	0
O=C(O)c1ccc(NC2=C(n3nnc4ccccc43)C(=O)c3ccccc3C2=O)cc1	15.8µM	0	0	0	0	0
SMILES	USP1 inh	VDR inh	EPAC1 antag	EPAC1 agonist	EPAC2 ag	EPAC2 antagonist
COC(=O)CCC/C=C1/SCC(NC(=O)c2ccccc2)C1=O (stereo unspecified)	0	89µM	0	0	0	0
O=C(Nc1cc(Cl)ccc1Cl)c1cc([N+](=O)[O-])cc(Br)c1O	-	79µM	-	-	-	-
CCOc1ccc(OCC(=O)OCn2c(SC)nnc(C)c2=O)cc1	0	0	0	0	0	0
Cc1cc(NC(=O)Nc2ccc(N(C)C)cc2)c2cc(F)cc(F)c2n1	-	18µM!	-	-	-	-
Cc1ccc(S(=O)(=O)/N=C2/C=C(Sc3ncn[nH]3)C(=O)c3ccccc32)cc1	1µM	10µM	44.7µM	0	0	20µM
CCC(C(=O)Nc1cc(-c2nc3cccnc3s2)ccc1C)c1ccccc1 (stereo unspecified)	0	0	-	-	-	-
Nc1cc(Cl)ccc1N1CCCCC1	0	0	0	0	0	0
CN1CCc2c(sc3c2C(=O)NC(c2ccccn2)N3)C1 (stereo unspecified)	31.6µM	25.1µM	0	0	0	0
N=C1CCC(=N)c2c1c(O)c1ccccc1c2O	25µM	?	?	0	0	0
COc1ccccc1N1CCN(Cc2ccc(O)c3ncccc23)CC1	0	0	0	0	0	0
NCCNC(=O)c1ccc(Cl)cn1	-	0	-	-	-	-
Cc1oc2c(cc(NS(=O)(=O)c3ccc(C(C)C)cc3)c3ccccc32)c1C(=O)O	28µM!	0	0	0	?	0
Cn1c(=O)c([N+](=O)[O-])c(-n2ccnc2)c2ccccc21	0	20µM	0	0	0	0
O=C(/C=C/Sc1ccc(C(F)(F)F)cn1)c1ccccc1	0	79.4µM	0	0	0	0
COc1cc(CCc2ccccc2)c(C(=O)O)c(O)c1C/C=C(/C)CCC=C(C)C	?	0	50µM	0	0	?
CC(OC(=O)/C(C#N)=C/c1ccc(N(C)C)cc1)C(=O)N(C)c1ccccc1 (stereo unspecified)	?	0	0	56.2µM	63.1µM	0
CN(C)c1ccc(NC(=O)c2ccc(N3CCOCC3)nc2)cc1	0	79µM	0	0	0	0
CCOc1cc(C2NC(=O)c3c(sc4c3CCN(C)C4)N2)ccc1OC(=O)c1ccc(F)cc1 (stereo unspecified)	0	0	-	-	-	-
COc1ccccc1-c1c(C)nn2c(N3CCN(c4ccc(F)cc4)CC3)cc(C)nc12	0	0	-	-	-	-
COCCn1c(-c2ccc(OC)cc2)nc2ccccc21	0	0	0	0	0	0
C[C@@H]1CC[C@@]2(OC1)OC1CC3C4CC=C5CC(O)CCC5(C)C4CCC3(C)C1[C@@H]2C (stereo partly specified)	-	0	-	-	-	-
O=c1c2ccccc2sn1-c1ccccc1	0	4µM	0	0	0	0
COc1ccc(CCC(=O)NC2CC(=O)N(c3ccc(C)c(C)c3)C2)cc1 (stereo unspecified)	0	0	-	-	-	-

Assay outcomes from PubChem.
